Assay outcomes deposited in PubChem BioAssay by National Center for Advancing Translational Sciences (NCATS).
This is one part of a sample in which hits are shown more often than they occur.
LMNA splice mod: qHTS Assay for Modulators of Lamin A Splicing. HeLa LMNA splicing GFP/RFP minigene ratio, 48 h. Potency, µM (series often up to 46.1 µM), for inactives: top-dose ratio change, negative = inhibition, hits mostly inhibitors. actives 0.01% (n = 200,000); active = well fitted inhibition curve with a large enough effect in the signal ratio, with a control signal flat, not every such curve was filed as active; inconclusive = small, poorly fitted or top-dose-only effect, or effect the other way, or a change in a side signal; the % refers to the signal ratio; also: potency is read from the fitted curve at half-maximal effect
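Read-out is the ratio of GFP to DsRed2 object intensity, acquired by 488 nm laser-scanning cytometry on HeLa lamin A-EGFP minigene reporter cells. Compound incubation 48 hrs at 37 °C in Opti-MEM with 2% FBS; DMSO 0.5% final.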
PNC assembly inh: High Content Assay for Compounds that inhibit the Assembly of the Perinucleolar Compartment; actives 3.1% (n = 140,000); activity change (PNC), negative = inhibition, % at 10 µM; PC3M PTB-GFP, PNC prevalence imaging, 16 h; stronger effect = lower value;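 active = readout at or below -70, meaning at least 70% loss of cells showing the perinucleolar compartment, a nuclear body marking cancer cells; inconclusive = readout between -30 and a set limit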;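 also: plate controls were DMSO wells for no effect and camptothecin positive control wells for full effect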
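PC3M cells stably expressing PTB-GFP, 750–1000 cells/well, treated 16 h at 37 °C with compound (23 nl of library stock), in duplicate. After paraformaldehyde fixation and Hoechst stain, imaged at 20x; PNC prevalence scored by image analysis.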
IMPase inh: qHTS Assay for Identifying the Cell-Membrane Permeable IMPase Inhibitors; CHO-M1 cells, IP1 accumulation, HTRF TR-FRET ratio; inhibition (IP1 accumulation), % at 46.1 µM; 120,000 tested, under 10 active; AID 901, 2007; active = well fitted curve in the direction sought with a large enough effect in the signal ratio, not every such curve was filed as active; inconclusive = small, poorly fitted or top-dose-only effect, or a change in a side signal; inactive = no such curve, though single readings can be large or run the other way; the % refers to the signal ratio;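 also: cells stimulated with carbachol in lithium chloride buffer; plate controls were DMSO basal wells for no effect and reference inhibitor wells for full effect; higher means more IMPase inhibition seen as more IP1 and lower FRET ratio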
Target sequence (P97697 whole entry, looked up): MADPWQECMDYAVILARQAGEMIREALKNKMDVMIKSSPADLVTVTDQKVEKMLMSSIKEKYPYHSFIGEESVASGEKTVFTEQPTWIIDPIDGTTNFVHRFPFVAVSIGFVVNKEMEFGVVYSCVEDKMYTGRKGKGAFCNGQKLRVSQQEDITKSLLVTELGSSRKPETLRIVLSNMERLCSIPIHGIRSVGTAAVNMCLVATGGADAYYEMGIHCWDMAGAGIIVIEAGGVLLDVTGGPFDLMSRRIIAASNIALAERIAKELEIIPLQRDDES
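In this qHTS, compounds (final up to 46 uM) act on CHO-M1 cells that are then activated through the M1 receptor with carbachol, in pH 7.4 buffer containing 50 mM LiCl, for 30 min. IP1 accumulation is quantified by the IP-One immunoassay.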
* hit, by the source's call; ? = inconclusive; / = no result given; [ ] = another dose, or the depositor's remark. Unless noted, % is scaled to controls: 0 for no effect and ±100 for the full control effect.

SMILES	LMNA splice mod	PNC assembly inh	IMPase inh
CC1Cc2nc(SCC(=O)N3CCCc4ccccc43)n(C)c(=O)c2S1 (stereo not given)	?	34	-15
O=C(NCc1ccco1)c1cccc(S(=O)(=O)N2CCOCC2)c1	16%	?	7
Cc1onc(-c2ccccc2Cl)c1C(=O)Oc1ccccc1F	4%[46 µM]	/	/
Cc1ccc(-n2ncc(C(=O)NCc3ccc4c(c3)OCO4)c2NC(=O)c2ccco2)cc1C	?	-26	7
CC(=O)Oc1ccc2c(c1)Oc1cc(OC(C)=O)ccc1C21OC(=O)c2ccccc21	?	-100*	5
CN=C(NC1CCCCC1)c1ccc(Cl)cc1	8%	-103*	/
O=C(N/N=C/c1c[nH]c2ccccc12)c1cc(-c2ccc3ccccc3c2)n[nH]1	?	-113*	8
O=c1[nH]c2ccc(NCc3ccc(-c4ccc(F)cc4)o3)cc2[nH]1	7%[46 µM]	/	/
CCOc1ccccc1NC(=O)C1=C(C)Nc2ncnn2C1c1ccccn1 (stereo not given)	3%[46 µM]	/	/
CCOc1cc2c(cc1OCC)C(c1ccc(OC)cc1)N(c1ccccc1)C(=O)C2 (stereo not given)	-8%	-15	4
CCOC(=O)c1ccc2[nH]cc(C(C)=O)c(=O)c2c1	-1%	-13	-8
CCCCn1c(SCC(=O)N2CCOCC2)nnc1-c1ccoc1C	-5%	-100*	-6
CCOC(=O)c1cnc2ccc(Br)cc2c1NCCN1CCOCC1	/	/	-7
CCCn1nnc(NC(=O)c2cc(Br)cc(Br)c2OC)n1	4%	-119*	8
O=[N+]([O-])c1ccc(C2(O)CN(c3ccccc3)C3=[N+]2CCS3)cc1 (stereo not given)	-12%[46 µM]	/	/
O=S(=O)(c1cccc(-c2nnco2)c1)N1CCCC1	-3%	-107*	-7
COC(=O)c1cccc(NC(=O)CSc2nnc(COc3ccccc3)n2C)c1	10%	-126*	-4
O=C(CCC(NC(=O)OCc1ccccc1)C(=O)OCc1ccccc1)NCC(=O)OCc1ccccc1 (stereo not given)	-1%	-3	8
CC(C)n1c(-c2cccnc2)nc2cnccc21	-5%	-100*	1
Cc1ccc(CNC(=O)C2CCN(S(=O)(=O)c3ccc4c(c3)CCCN4C(=O)C3CCC3)CC2)cc1	-6%[46 µM]	/	/
COc1ccccc1Nc1sc(C(=O)c2ccc3c(c2)OCO3)c(N)c1S(=O)(=O)c1ccccc1	-1%[46 µM]	/	/
Cc1cc(C)cc(N2C(=O)CSC23C(=O)N(Cc2c(F)cccc2Cl)c2ccccc23)c1 (stereo not given)	5%[46 µM]	/	/
COc1ccc(CC2C(=O)OC(C)(C)OC2=O)cc1	5%	-30	2
CN1CCN(C(=O)c2cnn3c(C(F)(F)F)cc(-c4ccc5c(c4)OCO5)nc23)CC1	-15%	16	8
C#CCN1C(C)=C(C(=O)OC)[C@@H](c2cccc([N+](=O)[O-])c2)C(C(=O)OCC)=C1C	/	/	11
SMILES	LMNA splice mod	PNC assembly inh	IMPase inh
Cc1ccc(C2Nc3ccccc3C(=O)N2Cc2ccco2)cc1 (stereo not given)	6%	53	4
COc1ccccc1-c1cncnc1NCCc1cnc[nH]1	21%	/	/
CC1CCN(S(=O)(=O)c2ccc(NC(=O)Cn3nnc(-c4ccccc4)n3)cc2)CC1	20%	-100*	3
COc1ccc(Cl)c2sc(NC(=O)c3ccc(S(=O)(=O)N4CCOCC4)cc3)nc12	-5%[46 µM]	/	/
Cn1ncc2c(Nc3cc(C(F)(F)F)ccc3Cl)ncnc21	-14%[46 µM]	/	/
NC(=O)c1nn2c(C(F)(F)F)cc(-c3ccc(Br)cc3)nc2c1Cl	-7%[46 µM]	/	/
CN1c2ccccc2C(C)(C)C12CC(CCl)=NO2 (stereo not given)	-5%	27	?
Cc1ccc(N2CC(NC(=O)c3cccs3)CC2=O)cc1 (stereo not given)	8%[46 µM]	/	/
COCCOC(=O)C1=C(C)Nc2cc(=O)[nH]c(=O)n2C1c1cccc([N+](=O)[O-])c1 (stereo not given)	-1%	-109*	/
Cc1ccccc1C(=O)N1CCc2cc(-c3nc(NC(=O)Cc4ccc5c(c4)OCO5)sc3C)ccc21	?	-9	-3
CS(=O)(=O)Nc1ccccc1C(=O)O	13%	-23	3
COc1ccc(NC(=O)C(NC(=O)CC2NC(=O)NC2=O)c2ccccc2)cc1 (stereo not given)	-6%	-115*	5
Cc1sc2nc(SCC(=O)N3CCCC3)[nH]c(=O)c2c1C	-5%	-80*	20
CCN1CCC(N(Cc2ccc(F)cc2)C(=O)Nc2cccc(C(F)(F)F)c2)CC1	-3%[46 µM]	/	/
CC(C)Oc1ccc(C(=O)NCc2ccco2)cc1	-9%	51	-6
COC(=O)N1CC(=O)N(OC)C1c1ccc(Cl)cc1Cl (stereo not given)	4%	46	-6
CN(C1CCS(=O)(=O)C1)S(=O)C12CC3CC(CC(C3)C1)C2 (stereo not given)	-4%	-100*	-2
Clc1ccc2[nH]c(-c3ccccc3)cc2c1	?	6	0
COc1ccccc1C(=O)Nc1cc2c(cc1N1CCCCC1)n(C)c(=O)n2C	/	/	-1
CCOC(=O)c1c(NC(=O)c2ccc(S(=O)(=O)N(CC(C)C)CC(C)C)cc2)sc2c1CCN(CC)C2	11%[46 µM]	/	/
Cc1ccc2cc(CCNC(=O)c3ccc4c(c3)OCO4)c(=O)[nH]c2c1C	?	5	-8
COc1ccc(NC(=O)C(NC(=O)c2ccc(=O)[nH]c2)c2ccc(OC)cc2)cc1 (stereo not given)	-15%	-109*	-1
CCCCNC(=S)N=Nc1c(O)n(Cc2ccccc2)c2ccccc12	-18%	39	1
COc1cccc2cc(-c3nc(Nc4cccc(C)c4)sc3C)c(=O)oc12	6%[46 µM]	/	/
COc1ccc(N2CCN(C(=O)CCN3C(=S)NC(C)(C)CC3C)CC2)cc1 (stereo not given)	7%[9.22 µM]	/	/
SMILES	LMNA splice mod	PNC assembly inh	IMPase inh
COC(=O)Cn1c(O)c(N=NC(=O)c2ccc3c(c2)OCO3)c2ccccc21	15%[46 µM]	/	/
COC(=O)Sc1nc(N2CCOCC2)c2c(c1C#N)CC(C)(C)OC2	-5%	-116*	-21
Cc1ccc2[nH]c3c(=O)n(CC(=O)N4CCN(c5ccccc5F)CC4)ncc3c2c1	7%[46 µM]	/	/
CCOC(=O)C1CCCN(C(=O)c2ccccc2NC(=O)c2nsc3ccccc23)C1 (stereo not given)	-12%[46 µM]	/	/
COc1ccc(CCNc2nnc(Sc3nnnn3-c3ccccc3)s2)cc1OC	?	-97*	9
C=CCNC(=S)NNC(=O)c1ccc(OCCCC)cc1	?	-122*	-9
Cc1ccc(-c2n[nH]c(=S)n2-c2ccccc2)cc1	-3%	13	-12
CCC(C)(C)n1nnnc1C(c1ccc2ncccc2c1)N1CCN(c2nc3ccccc3s2)CC1 (stereo not given)	?	-86*	4[1.84 µM]
Cc1cc(C)c(NC(=O)C2C3/C=C\CCCCC32)c(C)c1 (stereo not given)	2%	-15	3
CC(C)N1C(=S)N(Cc2ccco2)C(=O)C1CC(=O)Nc1ccccc1 (stereo not given)	5%[46 µM]	/	/
CC(Oc1ccccc1)C(=O)NC1=NCCS1 (stereo not given)	-3%[46 µM]	/	/
Cc1nn(CC(C)C)c(=S)[nH]c1=O	5%	-83*	-12
COc1ccc(-c2nc(SCC(=O)Nc3ccc4c(c3)OCO4)c(-c3ccccc3)[nH]2)cc1	/	/	-3
